Reference: PubChem BioAssay (EPA / NIEHS)
Values joined by “and” are separate entries in the source; they are usually repeats but may differ in a detail not shown here. Equal values may be shown once. Inconclusive results are not listed. A structure can be active in one record and inactive in another. Active and inactive are the calls of the source. The calls were made as follows: active = hit-call score of the fitted dose curve at least 0.9, where 1 is the maximum; inconclusive = response in the unintended direction; inactive = score below 0.9.

experiment: TOX21_p53_BLA_p2_viability: Viability Assessment in the Tox21 HCT-116 p53 Agonism Beta-lactamase Assay, Phase 2 (AID 2283591);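 also: compound exposure lasted 16 h at 37 °C; actives lower the ATP signal meaning cytotoxicity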
Excerpt: TOX21_p53_BLA_p2 is a cell-based, single-readout assay that uses HCT116, a human intestinal cell line, […] in a 1536-well plate.TOX21_p53_BLA_p2_viability is an assay readout measuring cellular ATP content and detected with CellTiter-Glo Luciferase-coupled ATP quantitation.TOX21_p53_BLA_p2_viability used a type of viability reporter where loss-of-signal activity can be used to understand changes in the cell viability. Furthermore, this assay endpoint can be referred to as a secondary readout, because this assay has produced multiple assay endpoints where this one serves a viability function. To generalize the intended target to other relatable targets, this assay endpoint is annotated to the cell cycle intended target family, where the subfamily is cytotoxicity.
Thawing Method: Place 14 mL of pre-warmed thaw medium into a 15 mL of conical tub. Remove the vial of cells to be thawed from liquid nitrogen and thaw rapidly by placing at 37C in a water bath with gentle agitation for 1-2 minutes. Decontaminate the vial by wiping with 70% ethanol before opening in a biological safety cabinet. Transfer the vial contents drop-wise into 14 mL of thaw medium in a sterile 15-mL conical tub. Centrifuge cells at 900 rpm for 4 minutes and resuspend in thaw medium. Transfer contents to the T75 tissue culture flask containing Thaw Medium and place flask in a humidified 37C/5% CO2 incubator. Switch to growth medium at first passage.Propagation Method: Aspirate medium, rinse once in DPBS, add 0.25% Trypsin/EDTA and swirl to coat the cell evenly. Add an equal volume of Growth Medium to inactivate Trypsin after 2-3 minutes incubation at 37C. Centrifuge cells at 900 rpm for 4 minutes and resuspend in growth medium. Cell should be passage or fed at least twice a week.Assay Protocol: Harvest cells from culture in growth medium and resuspend in assay medium. 2.2 Dispense 4000 cells/5 uL/well into 1536-well black/clear bottom plates using a Multidrop dispenser. After the cells were incubated at 37C for 5 hours, 23 nL of compounds dissolved in DMSO were transferred to the assay plate by a PinTool resulting in a 217-fold dilution. Incubate the plates for 16 hours at 37C, 5% CO2. Add 1 uL of 6X LiveBLAzer FRET B/G (CCF4-AM) Substrate Mixture to each well using a BioRAPTR dispenser and incubate the plates at room temperature for 2 hours. Measure fluorescence intensity at 460 and 530 nm emission and 405 nm excitation by an Envision detector. Data is expressed as the ratio of 460nm/530nm emissions. Add 4 uL of Cell-titer Glo to each well using BioRAPTR and incubate the plates at room temperature for […]. For cell viability readout that measures cytotoxicity, 4 ul/well of CellTiter-Glo reagent was added into the assay plates using a Flying Reagent Dispenser. After 30 min incubation at room temperature, the luminescence intensity in the plates was measured using a ViewLux plate reader.

Question: Which outcome does the source give for O=C1O[C@H]([C@H](O)CO)C(O)=C1O here?
Answer: Its outcome is “inactive”.

Question: With CN(C)C(=O)NC1(c2ccccc2)CCN(CC[C@@]2(c3ccc(F)c(F)c3)CN(C(=O)c3ccccc3)CCO2)CC1 as the compound, how does the outcome read?
Answer: The outcome was “inactive”.

Question: Which AC50 does the source give for COc1ccc(OC(F)(F)F)cc1CN[C@H]1CCCN[C@H]1c1ccccc1 here?
Answer: The AC50 was 69.3 µM (active).

Question: For CC1(C)C(=O)NC(=O)N1CO, which outcome is on record?
Answer: Its outcome is “inactive”.

Question: For NCCOCCOCCN, which outcome is on record?
Answer: The outcome was “inactive”.

Question: Which outcome does the source give for Oc1ccccc1O here?
Answer: Its outcome is “inactive”.

Question: For CCc1nc(N)nc(N)c1-c1ccc(Cl)cc1, which AC50 is on record?
Answer: The AC50 was 17.2 µM (active) and 11.8 µM (active).

Question: And the outcome?
Answer: Its outcome is “inactive”.

Question: Which outcome does the source give for O=C(O)CN(CC(=O)O)CC(=O)O here?
Answer: Its outcome is “inactive”.

Question: For CC1=C(C)S(=O)(=O)CCS1(=O)=O, which outcome is on record?
Answer: Its outcome is “inactive”.

Question: Which outcome does the source give for CS(=O)(=O)c1ccc([C@@H](C[C@H]2CCC(=O)C2)C(=O)Nc2cnccn2)cc1Cl here?
Answer: The outcome was “inactive”.

Question: Which AC50 does the source give for CCc1cc(C2=C(C(=O)O)N(c3ccccc3C(F)(F)F)S(=O)(=O)c3ccccc32)cc2c1OCO2 here?
Answer: The AC50 was 73.7 µM (active).

Question: With O=C1OC(c2ccc(O)cc2)(c2ccc(O)cc2)c2ccccc21 as the compound, how does the outcome read?
Answer: The outcome was “inactive”.

Question: For Cc1c(C)c2c(c(C)c1O)CCC(C)(COc1ccc(CC3SC(=O)NC3=O)cc1)O2 (stereo not drawn), which AC50 is on record?
Answer: The AC50 was 74.4 µM (active) and 37.1 µM (active).

Question: Which results are given for Oc1ccc(O)cc1?
Answer: outcome: inactive; AC50: 72.8 µM (active) and 70 µM (active)

Question: With c1ccc2occc2c1 as the compound, how does the outcome read?
Answer: The outcome was “inactive”.

Question: For CCCCCCCC(=O)OC, which outcome is on record?
Answer: The outcome was “inactive”.

Question: For CCCCC(CC)COC(=O)CCCCCCCC(=O)OCC(CC)CCCC (stereo not drawn), which outcome is on record?
Answer: Its outcome is “inactive”.

Question: For Cc1cc(SC2=C(O)C[C@@](CCc3ccc(N)cc3)(C(C)C)OC2=O)c(C(C)(C)C)cc1CO, which outcome is on record?
Answer: The outcome was “inactive”.

Question: With CCOCCOCCO as the compound, how does the outcome read?
Answer: The outcome was “inactive”.

Question: With CO[C@@H]1COCC[C@@H]1N[C@@H]1CC[C@@](C(=O)N2CCc3ncc(C(F)(F)F)cc3C2)(C(C)C)C1 as the compound, how does the outcome read?
Answer: The outcome was “inactive”.

Question: With C=CCc1ccc(OC)c(OC)c1 as the compound, how does the outcome read?
Answer: Its outcome is “inactive”.

Question: For CN(C)CCCN1c2ccccc2Sc2ccc(Cl)cc21, which AC50 is on record?
Answer: Its AC50 is 73.4 µM (active).

Question: For COC(=O)CCCC(=O)OC, which outcome is on record?
Answer: The outcome was “inactive”.

Question: For CCCCCCCCCCCCCCOS(=O)(=O)O, which AC50 is on record?
Answer: The AC50 was 74.2 µM (active).

Question: Which outcome does the source give for COC(=O)[C@H]1[C@H]2C[C@@H]3c4[nH]c5cc(OC)ccc5c4CCN3C[C@H]2C[C@@H](OC(=O)c2cc(OC)c(OC)c(OC)c2)[C@@H]1OC here?
Answer: Its outcome is “inactive”.

Question: For CCCCc1nc2cccnc2n1Cc1ccc(-c2ccccc2-c2nnn[nH]2)cc1, which outcome is on record?
Answer: The outcome was “inactive”.

Question: For O=C1c2c(O)cccc2Cc2cccc(O)c21, which outcome is on record?
Answer: The outcome was “inactive”.

Question: Which outcome does the source give for CN(C)C(=O)NC1(c2ccccc2)CCN(CCC[C@]2(c3ccc(Cl)c(Cl)c3)CCCN(C(=O)c3ccccc3)C2)CC1 here?
Answer: Its outcome is “inactive”.

Question: With OCC(CO)n1cnc(-c2ccc(F)cc2)c1-c1ccnc(Oc2ccccc2)n1 as the compound, how does the outcome read?
Answer: The outcome was “inactive”.

Question: Which outcome does the source give for CCC(C)N(C)C(=O)c1cc2ccccc2c(-c2ccccc2Cl)n1 (stereo not drawn) here?
Answer: The outcome was “inactive”.

Question: For Cc1cc(Cc2ccc(N)c(C)c2)ccc1N, which outcome is on record?
Answer: The outcome was “inactive”.

Question: Which outcome does the source give for S=c1[nH]c2ccccc2s1 here?
Answer: Its outcome is “inactive”.

Question: Which outcome does the source give for NC(=Nc1ccccc1)Nc1ccccc1 here?
Answer: Its outcome is “inactive”.

Question: For CCCCC(CC)COP(=O)(OCC(CC)CCCC)OCC(CC)CCCC (stereo not drawn), which outcome is on record?
Answer: The outcome was “inactive”.

Question: With Cc1ccc(C(C)(C)C)c(O)c1 as the compound, how does the outcome read?
Answer: Its outcome is “inactive”.

Question: Which outcome does the source give for Nc1nc(Cl)nc2c1ncn2[C@H]1C[C@H](O)[C@@H](CO)O1 here?
Answer: Its outcome is “inactive”.
